High-throughput results (PubChem BioAssay)
The list is not random: actives were taken first. Their share in the collection is about 2.4%.
C diff HTS: inhibitors of Clostridium difficile growth | AID 1259249 | Clostridium difficile clinical isolate growth, OD600, 24 h; hits give low values | growth activity, negative = inhibition, % at 16 µg/mL (by protocol) | hit rate 0.25% among 86,000;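 active means mean growth activity at or below -80% and every replicate also at or below -80%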
Pf Dd2 inh: blocks growth of Plasmodium falciparum Dd2 parasites; activity change, % at 10 µM; P. falciparum Dd2 growth, SYBR Green, 72 h; hits give low values; hit rate 2.3% among 94,000; in the data active means activity change below about -80%
Hits are given with their value; - = inactive; . = no result given; ! = a repeat was not active.

SMILES | C diff HTS | Pf Dd2 inh
C[C@H]1CN([C@@H](C)CO)C(=O)c2cc(NS(=O)(=O)c3ccc(Cl)cc3)ccc2O[C@@H]1CN(C)C(=O)Nc1cccc2ccccc12 | - | -
C[C@@H]1CCCCO[C@@H](CN(C)C(=O)Nc2cccc3ccccc23)[C@@H](C)CN([C@@H](C)CO)C(=O)c2cc(NC(=O)Cc3ccccc3)ccc2O1 | - | -92
C[C@@H]1CN([C@H](C)CO)C(=O)c2cccc(NC(=O)Nc3ccccc3)c2O[C@@H]1CN(C)Cc1ccc(Cl)c(Cl)c1 | - | -85.9
COc1ccc(CN(C)C[C@@H]2Oc3ccc(NC(=O)CCC(F)(F)F)cc3C(=O)N([C@@H](C)CO)C[C@H]2C)cc1 | - | -
CO[C@H]1CN(C)C(=O)c2ccc(NC(=O)Nc3ccccc3F)cc2OC[C@H](C)N(C)C[C@H]1C | - | -
COc1cccc(CN(C)C[C@H]2OCc3ccccc3-c3c(n(C)c4ccccc34)C(=O)N([C@H](C)CO)C[C@H]2C)c1 | - | -88
C[C@@H]1CN([C@H](C)CO)C(=O)c2cc(NC(=O)Nc3ccc(C(F)(F)F)cc3)ccc2O[C@H]1CN(C)C(=O)Nc1cccc2ccccc12 | - | -95
C[C@H](CO)N1C[C@H](C)[C@H](CN(C)C)Oc2c(NC(=O)CCCCCC(=O)Nc3ccccc3N)cccc2C1=O | - | -
COc1ccc(CN(C)C[C@@H]2Oc3c(NS(=O)(=O)c4ccc(C)cc4)cccc3C(=O)N([C@@H](C)CO)C[C@@H]2C)cc1 | - | -
COc1cccc(NC(=O)N(C)C[C@@H]2Oc3ncc(C#Cc4ccc(F)cc4)cc3C(=O)N([C@@H](C)CO)C[C@H]2C)c1 | - | -
COc1ccc(NC(=O)N2CC[C@@H]3[C@H]2c2cc(Br)ccc2N(C)[C@H]3CO)cc1 | - | -
COc1ccc(CN2C[C@H](C)[C@@H](OC)CN(C)C(=O)c3cc(NC(=O)c4nc5ccccc5s4)ccc3OC[C@@H]2C)cc1 | . | -85.2
Cc1noc(C)c1S(=O)(=O)N(C)C[C@@H]1Oc2ccc(NC(=O)Nc3ccccc3)cc2CC(=O)N([C@H](C)CO)C[C@@H]1C | . | -
Cc1ccc(-c2ccc([C@H]3[C@H](CO)N4CCCCN(C(=O)Nc5cccc(F)c5)C[C@@H]34)cc2)cc1 | -99 | -
Cc1ccc(S(=O)(=O)Nc2ccc3c(c2)C(=O)N([C@@H](C)CO)C[C@@H](C)[C@@H](CN(C)Cc2ccccc2)OCCCC[C@@H](C)O3)cc1 | - | -
C[C@H](CO)N1C[C@H](C)[C@H](CN(C)Cc2cccc(F)c2)OCc2ccccc2-c2c(n(C)c3ccccc23)C1=O | - | -
CCS(=O)(=O)N1CCC2(CC1)CN(C(=O)Nc1cccc(F)c1)[C@H](CO)c1c2c2ccc(OC)cc2n1C | - | -88
C[C@@H]1CN([C@H](C)CO)C(=O)c2cccc(NC(=O)Nc3ccccc3)c2O[C@@H]1CN(C)Cc1ccc(C(=O)O)cc1 | - | -
COc1ccc2c3c([nH]c2c1)[C@@H](CO)N(Cc1ccccc1)CC31CN(C(=O)Cc2ccccc2)C1 | - | -84.1
COc1ccc(-c2ccccc2[C@H]2[C@@H](C#N)N(C(=O)NC(C)C)[C@H]2CO)cc1 | - | -87
C/C=C/c1ccc2c(c1)O[C@H](CN(C)C(=O)Nc1cc(F)ccc1F)[C@@H](C)CN([C@H](C)CO)S2(=O)=O | - | -
C[C@@H]1CCCCO[C@@H](CN(C)C(=O)Nc2ccc(C(F)(F)F)cc2)[C@@H](C)CN([C@H](C)CO)C(=O)c2cc(NC(=O)Nc3cccc4ccccc34)ccc2O1 | - | -
C[C@@H]1CN([C@H](C)CO)C(=O)Cc2cc(NC(=O)Nc3ccccc3)ccc2O[C@H]1CN(C)CC1CC1 | - | -
COc1cccc(NC(=O)N[C@@H]2C=C[C@H](CC(=O)Nc3ccccc3)O[C@H]2CO)c1 | - | -
COc1ccc(S(=O)(=O)Nc2ccc3c(c2)C(=O)N([C@@H](C)CO)C[C@H](C)[C@H](CN(C)C(=O)NC2CCCCC2)OCCCC[C@@H](C)O3)cc1 | - | -88.2
SMILES | C diff HTS | Pf Dd2 inh
C[C@@H]1CN([C@@H](C)CO)C(=O)c2cc(NC(=O)Cc3ccccc3)ccc2O[C@@H](C)CCCCO[C@H]1CN(C)C(=O)Nc1ccccc1 | - | -
C[C@@H]1CN([C@H](C)CO)C(=O)c2cc(NC(=O)Cc3ccccc3)ccc2O[C@@H](C)CCCCO[C@H]1CN(C)C(=O)Nc1cccc2ccccc12 | - | -87
C[C@@H]1CN([C@@H](C)CO)C(=O)c2cc(NC(=O)Nc3ccc(C(F)(F)F)cc3)ccc2O[C@@H](C)CCCCO[C@@H]1CN(C)S(=O)(=O)c1ccc(Cl)cc1 | - | -86
CNC[C@@H]1Oc2ncc(-c3ccccc3C)cc2C(=O)N([C@H](C)CO)C[C@@H]1C | - | -
Cc1ccc(S(=O)(=O)N(C)C[C@H]2OCCCC[C@H](C)Oc3ccc(NC(=O)NC4CCCCC4)cc3C(=O)N([C@@H](C)CO)C[C@H]2C)cc1 | - | -86
Cc1noc(C)c1NC(=O)Nc1ccc2c(c1)CC(=O)N([C@H](C)CO)C[C@H](C)[C@@H](CN(C)Cc1ccc(-c3ccccc3)cc1)O2 | - | -
CC=Cc1ccc2n(c1=O)C[C@H]1[C@H](CO)[C@@H](C(=O)NCC3CC3)[C@@H]2N1C(=O)C1CC1 (mixture of isomers) | - | -
COc1ccc(C#Cc2ccc3c(c2)O[C@@H](CN(C)C(=O)Nc2cccc(OC)c2)[C@@H](C)CN([C@H](C)CO)S3(=O)=O)cc1 | . | -89
C[C@H]1CCCCO[C@H](CN(C)C(=O)Nc2cccc3ccccc23)[C@@H](C)CN([C@@H](C)CO)C(=O)c2cc(NC(=O)c3ccccc3)ccc2O1 | - | -
O=C(NC[C@H]1CC[C@H]2[C@H](CN2Cc2nccs2)O1)C1CCC1 | - | -
CCCNC(=O)[C@H]1[C@H](CO)[C@H]2Cn3c(ccc(C4=CCCCC4)c3=O)[C@@H]1N2 | - | -
CO[C@H]1CN(C)C(=O)c2ccc(NC(=O)C3CC3)cc2OC[C@H](C)N(CCC(F)(F)F)C[C@@H]1C | - | -
COc1ccc(NC(=O)Nc2ccc3c(c2)C(=O)N([C@@H](C)CO)C[C@@H](C)[C@@H](CN(C)S(=O)(=O)c2ccc(OC)cc2)OCCCC[C@H](C)O3)cc1 | - | -
CCC(=O)N1CC2(C1)CN(Cc1cccc(F)c1)[C@@H](CO)c1c2c2ccc(OC)cc2n1C | - | -
COc1cccc(NC(=O)N(C)C[C@@H]2Oc3cc(C#Cc4ccccc4)ccc3S(=O)(=O)N([C@@H](C)CO)C[C@H]2C)c1 | - | -
COc1cccc(CN2CC3(CCN(Cc4ccccn4)CC3)c3c([nH]c4cc(OC)ccc34)[C@@H]2CO)c1 | - | -89
CO[C@H]1CN(C)C(=O)c2ccc(NS(=O)(=O)CC(F)(F)F)cc2OC[C@@H](C)N(C)C[C@H]1C | - | -
COc1cccc(NC(=O)N(C)C[C@@H]2Oc3cc(C#Cc4ccc(F)cc4)ccc3S(=O)(=O)N([C@H](C)CO)C[C@H]2C)c1 | - | -
C[C@H](CO)N1C[C@H](C)[C@H](CN(C)S(C)(=O)=O)Oc2ccc(NS(C)(=O)=O)cc2C1=O | . | -
Cc1ccc(S(=O)(=O)N(C)C[C@H]2OCCCC[C@@H](C)Oc3ccc(NC(=O)Nc4ccc(C(F)(F)F)cc4)cc3C(=O)N([C@@H](C)CO)C[C@H]2C)cc1 | - | -
